# From PMC11062922 (Nature Chemical Biology, 2023)
# Where two headings read alike, the source gives them in different places.
# What was measured:
# Parameters in all cases: species or system human, MV4-11 + K-562 + COLO205 + SK-N-BE2 + OVCAR-8
# [1] = tested on: AURKB; conditions: read-out: apparent Kd, compound concentrations: 100 nM and 1000 nM (sheet 'Samples'), n = 1
# [2] = tested on: EGFR; conditions: read-out: apparent Kd; compound concentrations: 100 nM and 1000 nM (sheet 'Samples'), CATDS: 0.10899892771168; n = 1
# [3] = tested on: HSP90B1; conditions: read-out: apparent Kd; compound concentrations:100 nM and 1000 nM (sheet 'Samples'); n = 1
# [4] = tested on: MAP2K2; conditions: read-out: apparent Kd; compound concentrations:100 nM and 1000 nM (sheet 'Samples'); n = 1
# [5] = tested on: MAP2K5; conditions: read-out: apparent Kd; compound concentrations:100 nM and 1000 nM (sheet 'Samples'); n = 1
# [6] = tested on: PTK6; conditions: read-out: apparent Kd; compound concentrations:100 nM and 1000 nM (sheet 'Samples'); n = 1
# [7] = tested on: RET; conditions: read-out: apparent Kd; compound concentrations:100 nM and 1000 nM (sheet 'Samples'); n = 1
# [8] = tested on: BMP2K; conditions: read-out: apparent Kd; compound concentrations: 100 nM and 1000 nM (sheet 'Samples'), CATDS: 7.6838434423815494E-2; n = 1
# [9] = tested on: CDKL5; conditions: read-out: apparent Kd; compound concentrations: 100 nM and 1000 nM (sheet 'Samples'), CATDS: 7.5707148377712405E-2; n = 1
# [10] = tested on: FLT3; conditions: read-out: apparent Kd; compound concentrations: 100 nM and 1000 nM (sheet 'Samples'), CATDS: 9.6631146746451402E-2; n = 1
# [11] = tested on: GSK3A; conditions: read-out: apparent Kd; compound concentrations: 100 nM and 1000 nM (sheet 'Samples'), CATDS: 8.1333822841740205E-2; n = 1
# [12] = tested on: GSK3B; conditions: read-out: apparent Kd; compound concentrations: 100 nM and 1000 nM (sheet 'Samples'), CATDS: 7.5519353695847294E-2; n = 1
# [13] = tested on: HSPE1; conditions: read-out: apparent Kd; compound concentrations: 100 nM and 1000 nM (sheet 'Samples'), CATDS: 0.31901289007405398; n = 1
# [14] = tested on: ICK; conditions: read-out: apparent Kd; compound concentrations: 100 nM and 1000 nM (sheet 'Samples'), CATDS: 5.8957301425707501E-2; n = 1
# [15] = tested on: JAK1; conditions: read-out: apparent Kd, compound concentrations: 100 nM and 1000 nM (sheet 'Samples'), n = 1
# [16] = tested on: MAPK9; conditions: read-out: apparent Kd; compound concentrations: 100 nM and 1000 nM (sheet 'Samples'), CATDS: 5.8843363107673401E-2; n = 1
# [17] = tested on: NUAK1; conditions: read-out: apparent Kd; compound concentrations: 100 nM and 1000 nM (sheet 'Samples'), CATDS: 6.5408557388510299E-2; n = 1
# [18] = tested on: PGK1; conditions: read-out: apparent Kd; compound concentrations: 100 nM and 1000 nM (sheet 'Samples'), CATDS: 0.33349072490792903; n = 1
# [19] = tested on: PKM; conditions: read-out: apparent Kd; compound concentrations: 100 nM and 1000 nM (sheet 'Samples'), CATDS: 6.2556323198701705E-2; n = 1
# [20] = tested on: BMPR2; conditions: read-out: apparent Kd; compound concentrations: 100 nM and 1000 nM (sheet 'Samples'), CATDS: 6.92108143191002E-2; n = 1
# [21] = tested on: CDC7; conditions: read-out: apparent Kd; compound concentrations: 100 nM and 1000 nM (sheet 'Samples'), CATDS: 7.2811960251287902E-2; n = 1
# [22] = tested on: CLK1; conditions: read-out: apparent Kd; compound concentrations: 100 nM and 1000 nM (sheet 'Samples'), CATDS: 6.6251473023667004E-2; n = 1
# [23] = tested on: CLK4; conditions: read-out: apparent Kd; compound concentrations: 100 nM and 1000 nM (sheet 'Samples'), CATDS: 8.9206642022587504E-2; n = 1
# [24] = tested on: CSNK2A1;CSNK2A3; conditions: read-out: apparent Kd; compound concentrations: 100 nM and 1000 nM (sheet 'Samples'), CATDS: 8.9230390485803696E-2; n = 1
# [25] = tested on: CSNK2A2; conditions: read-out: apparent Kd; compound concentrations: 100 nM and 1000 nM (sheet 'Samples'), CATDS: 7.4198005881570203E-2; n = 1
# [26] = tested on: GAK; conditions: read-out: apparent Kd; compound concentrations: 100 nM and 1000 nM (sheet 'Samples'), CATDS: 0.232195819387676; n = 1
# [27] = tested on: PI4KB; conditions: read-out: apparent Kd; compound concentrations: 100 nM and 1000 nM (sheet 'Samples'), CATDS: 0.18235028668709399; n = 1
# [28] = tested on: PIK3C2B; conditions: read-out: apparent Kd; compound concentrations: 100 nM and 1000 nM (sheet 'Samples'), CATDS: 7.7184460843741698E-2; n = 1
# [29] = tested on: RIOK2; conditions: read-out: apparent Kd; compound concentrations: 100 nM and 1000 nM (sheet 'Samples'), CATDS: 5.9872886906535798E-2; n = 1
# [30] = tested on: TNIK; conditions: read-out: apparent Kd; compound concentrations: 100 nM and 1000 nM (sheet 'Samples'), CATDS: 7.3078421719639103E-2; n = 1
# [31] = tested on: IKBKE; conditions: read-out: apparent Kd; compound concentrations:100 nM and 1000 nM (sheet 'Samples'); n = 1
# [32] = tested on: PIK3C3; conditions: read-out: apparent Kd; compound concentrations:100 nM and 1000 nM (sheet 'Samples'); n = 1
# [33] = tested on: TBK1; conditions: read-out: apparent Kd; compound concentrations:100 nM and 1000 nM (sheet 'Samples'); n = 1
structure (smiles),measurement,setting,value
COc1cc2c(Nc3ccc(NC(=O)c4ccccc4)cc3)ncnc2cc1OCCCN1CCOCC1 [GSK301329A],potency estimated from few doses,[1]; CATDS: 0.55138330390134005,50.7 nM
same,potency estimated from few doses,[2],1470 nM
same,potency estimated from few doses,[3],1090 nM
same,potency estimated from few doses,[4],1940 nM
same,potency estimated from few doses,[5],238 nM
same,potency estimated from few doses,[6],487 nM
same,potency estimated from few doses,[7],1450 nM
Cc1ccc2c(c1)c(C1=C(c3cn(C)c4ccccc34)C(=O)NC1=O)cn2C [RO0317510-000],potency estimated from few doses,[8],783 nM
same,potency estimated from few doses,[9],815 nM
same,potency estimated from few doses,[10],449 nM
same,potency estimated from few doses,[11],676 nM
same,potency estimated from few doses,[12],820 nM
same,potency estimated from few doses,[13],48.4 nM
same,potency estimated from few doses,[14],1800 nM
same,potency estimated from few doses,[15]; CATDS: 9.4979881318968506E-2,467 nM
same,potency estimated from few doses,[16],1810 nM
same,potency estimated from few doses,[17],1250 nM
same,potency estimated from few doses,[18],45.2 nM
same,potency estimated from few doses,[19],1450 nM
COC(=O)c1ccc2c(c1)C(=Cc1cc(Br)c(O)c(Br)c1)C(=O)N2 [GW405841X],potency estimated from few doses,[20],1220 nM
same,potency estimated from few doses,[21],1070 nM
same,potency estimated from few doses,[22],1380 nM
same,potency estimated from few doses,[23],668 nM
same,potency estimated from few doses,[24],667 nM
same,potency estimated from few doses,[25],1020 nM
same,potency estimated from few doses,[26],138 nM
same,potency estimated from few doses,[15]; CATDS: 8.5496102279709801E-2,731 nM
same,potency estimated from few doses,[27],194 nM
same,potency estimated from few doses,[28],924 nM
same,potency estimated from few doses,[29],1910 nM
same,potency estimated from few doses,[30],1060 nM
CC(C)(C)OC(=O)NC1CCCN(c2cc(-c3ccc4c(N)n[nH]c4c3)nc(N)n2)C1 (centres unmarked) [GSK2286096A],potency estimated from few doses,[1]; CATDS: 0.30892280218859702,105 nM
same,potency estimated from few doses,[31],78.7 nM
same,potency estimated from few doses,[32],978 nM
same,potency estimated from few doses,[33],129 nM
